Data as given in PubChem BioAssay (NCATS).
Inconclusive results are not listed. Active and inactive are the calls of the source. Calls follow the shape of the dose curve; as a rule, active = well fitted curve in the direction sought with a large enough effect; inconclusive = small, poorly fitted or top-dose-only effect, or another doubt; inactive = no such curve, though single readings can be large; an effect the other way counts as inactive or inconclusive.

Tests used:
NIH3T3 = assay: qHTS assay to identify novel small-molecules to repurpose for Merkel cell carcinoma treatment (AID 1296009); settings: MCC and control cell lines, CellTiter-Glo viability, 72 h; at 44.8 µM (top of the series) unless noted; also: nearly all actives have a fitted effect of over 60% in size
Summary of the method: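 Viability readout: ATP luminescence (CellTiter-Glo) after 72 hr drug exposure at 37 degree celsius. Dose-response format was 8 points for NPC and 11 points for MIPE; data normalized to in-plate controls.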

C33A = assay: Primary qHTS to identify gynecologic anti-cancer compounds using libraries of approved drugs and bioactive compounds (AID 1345084); settings: Gynecologic cancer cell panel viability, ATPlite luminescence, 48 h; series mostly up to 57.5 µM; also: % is scaled to controls: 0 for no effect and ±100 for the full control effect; nearly all actives have a fitted effect of over 55% in size
Summary of the method: (§1)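 Five-concentration response, 48 h; readout is ATP-driven luciferase luminescence.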

CAOV3 = assay: as above; settings: Gynecologic cancer cell panel viability, ATPlite luminescence, 48 h; series mostly up to 57.5 µM
Summary of the method: as §1

CASKI = assay: as above; settings: Gynecologic cancer cell panel viability, ATPlite luminescence, 48 h; series mostly up to 57.5 µM
Summary of the method: as §1

Es-2 = assay: as above; settings: Gynecologic cancer cell panel viability, ATPlite luminescence, 48 h; series mostly up to 57.5 µM
Summary of the method: as §1

HeLa = assay: as above; settings: Gynecologic cancer cell panel viability, ATPlite luminescence, 48 h; series mostly up to 57.5 µM
Summary of the method: as §1

Hek293T = assay: as above; settings: Gynecologic cancer cell panel viability, ATPlite luminescence, 48 h, control line for the selectivity index; series mostly up to 57.5 µM
Summary of the method: as §1

JEG-3 = assay: as above; settings: Gynecologic cancer cell panel viability, ATPlite luminescence, 48 h; series mostly up to 57.5 µM
Summary of the method: as §1

OV90 = assay: as above; settings: Gynecologic cancer cell panel viability, ATPlite luminescence, 48 h; series mostly up to 57.5 µM
Summary of the method: as §1

PA-1 = assay: as above; settings: Gynecologic cancer cell panel viability, ATPlite luminescence, 48 h; series mostly up to 57.5 µM
Summary of the method: as §1

SKOV3 = assay: as above; settings: Gynecologic cancer cell panel viability, ATPlite luminescence, 48 h; series mostly up to 57.5 µM
Summary of the method: as §1

Tov-21-G = assay: as above; settings: Gynecologic cancer cell panel viability, ATPlite luminescence, 48 h; series mostly up to 57.5 µM
Summary of the method: as §1

Tov112D = assay: as above; settings: Gynecologic cancer cell panel viability, ATPlite luminescence, 48 h; series mostly up to 57.5 µM
Summary of the method: as §1

CC1(C)CC[C@]2(C(=O)O)CC[C@]3(C)C(=CCC4[C@@]5(C)C[C@H](O)[C@H](O[C@@H]6O[C@H](CO)[C@@H](O)[C@H](O)[C@H]6O)[C@@](C)(CO)C5[C@H](O)C[C@]43C)[C@@H]2C1 (stereo partly specified)
inactive: outcome (NIH3T3) inactive [at 17.4 µM] | Potency (C33A) | Potency (CAOV3) | outcome (CASKI) | Potency (Es-2) | Potency (HeLa) | Potency (Hek293T) | Potency (JEG-3) | Potency (OV90) | Potency (PA-1) | Potency (SKOV3) | Potency (Tov-21-G) | Potency (Tov112D)

O=C(/C=C/c1ccc(O)cc1)O[C@H]1[C@H](OC2CCCCC2O)O[C@H](CO)[C@@H](O)[C@@H]1O (stereo partly specified)
inactive: outcome (NIH3T3) inactive [at 17.4 µM] | Potency (C33A) | Potency (CAOV3) | outcome (CASKI) | Potency (Es-2) | Potency (HeLa) | Potency (Hek293T) | Potency (JEG-3) | Potency (OV90) | Potency (PA-1) | Potency (SKOV3) | Potency (Tov-21-G) | Potency (Tov112D)

CC[C@H]1OC(=O)[C@H](C)C(=O)[C@H](C)[C@@H](OC2O[C@H](C)C[C@H](N(C)C)[C@H]2O)[C@@H](C)C[C@@H](C)C(=O)/C=C/[C@]1(C)O (stereo partly specified)
inactive: outcome (NIH3T3) inactive [at 17.4 µM] | Potency (C33A) | Potency (CAOV3) | outcome (CASKI) | Potency (Es-2) | Potency (HeLa) | Potency (Hek293T) | Potency (JEG-3) | Potency (OV90) | Potency (PA-1) | Potency (SKOV3) | Potency (Tov-21-G) | Potency (Tov112D)

Cc1ccc(Nc2nnc(-c3ccc([N+](=O)[O-])cc3)o2)cc1Cl
inactive: outcome (NIH3T3) | Potency (C33A) | Potency (CAOV3) | outcome (CASKI) | Potency (Es-2) | Potency (HeLa) | Potency (Hek293T) | Potency (JEG-3) | Potency (OV90) | Potency (PA-1) | Potency (SKOV3) | Potency (Tov-21-G) | Potency (Tov112D)

COc1ccc2[nH]c(S(=O)Cc3ncc(C)c(OC)c3C)nc2c1 (stereo unspecified)
inactive: outcome (NIH3T3) | Potency (C33A) | Potency (CAOV3) | outcome (CASKI) | Potency (Es-2) | Potency (HeLa) | Potency (Hek293T) | Potency (JEG-3) | Potency (OV90) | Potency (PA-1) | Potency (SKOV3) | Potency (Tov-21-G) | Potency (Tov112D)

C[C@@H]1C[C@@H](O)[C@@]2(CO)C(CO)=CCC[C@@H]2[C@@]12C[C@@H](c1ccoc1)OC2=O
inactive: outcome (NIH3T3) | Potency (C33A) | Potency (CAOV3) | outcome (CASKI) | Potency (Es-2) | Potency (HeLa) | Potency (Hek293T) | Potency (JEG-3) | Potency (OV90) | Potency (PA-1) | Potency (SKOV3) | Potency (Tov-21-G) | Potency (Tov112D)

COC(=O)[C@H](O)[C@H]1C(C)(C)[C@H](OC(C)=O)[C@@]2(O)C(=O)[C@]1(C)C1CC[C@]3(C)C(CC(=O)O[C@H]3c3ccoc3)[C@]13O[C@@H]32 (stereo partly specified)
inactive: outcome (NIH3T3) inactive [at 17.4 µM] | Potency (C33A) | Potency (CAOV3) | outcome (CASKI) | Potency (Es-2) | Potency (HeLa) | Potency (Hek293T) | Potency (JEG-3) | Potency (OV90) | Potency (PA-1) | Potency (SKOV3) | Potency (Tov-21-G) | Potency (Tov112D)

COc1cc([C@H]2OC[C@](O)(Cc3ccc(O[C@@H]4O[C@H](CO)[C@@H](O)[C@H](O)[C@H]4O)c(OC)c3)[C@@H]2CO)ccc1O
inactive: outcome (NIH3T3) inactive [at 17.4 µM] | Potency (C33A) | Potency (CAOV3) | outcome (CASKI) | Potency (Es-2) | Potency (HeLa) | Potency (Hek293T) | Potency (JEG-3) | Potency (OV90) | Potency (PA-1) | Potency (SKOV3) | Potency (Tov-21-G) | Potency (Tov112D)

CC1(C)CC[C@]2(C(=O)O[C@@H]3O[C@H](CO)[C@@H](O)[C@H](O)[C@H]3O)CC[C@]3(C)C(=CCC4[C@@]5(C)C[C@@H](O)[C@H](O)[C@@](C)(CO)C5[C@H](O)C[C@]43C)C2[C@@H]1O (stereo partly specified)
inactive: outcome (NIH3T3) inactive [at 17.4 µM] | Potency (C33A) | Potency (CAOV3) | outcome (CASKI) | Potency (Es-2) | Potency (HeLa) | Potency (Hek293T) | Potency (JEG-3) | Potency (OV90) | Potency (PA-1) | Potency (SKOV3) | Potency (Tov-21-G) | Potency (Tov112D)

OC[C@@]1(O)CO[C@H](OC[C@H]2O[C@@H](OC(CCCCc3ccc(O)cc3)CCc3ccc(O)cc3)[C@H](O)[C@@H](O)[C@@H]2O)[C@@H]1O (stereo partly specified)
inactive: outcome (NIH3T3) inactive [at 17.4 µM] | Potency (C33A) | Potency (CAOV3) | outcome (CASKI) | Potency (Es-2) | Potency (HeLa) | Potency (Hek293T) | Potency (JEG-3) | Potency (OV90) | Potency (PA-1) | Potency (SKOV3) | Potency (Tov-21-G) | Potency (Tov112D)

CCC(C)/C=C(C)/C=C/C1=CC2=CC(=O)C(C)(O)C(OC(C)=O)C2CO1 (stereo unspecified)
inactive: outcome (NIH3T3) | Potency (C33A) | Potency (CAOV3) | outcome (CASKI) | Potency (Es-2) | Potency (HeLa) | Potency (Hek293T) | Potency (JEG-3) | Potency (OV90) | Potency (PA-1) | Potency (SKOV3) | Potency (Tov-21-G) | Potency (Tov112D)

C[C@@H]1O[C@@H](O[C@H]2[C@H](OC(=O)[C@]34CCC(C)(C)C[C@H]3C3=CCC5[C@@]6(C)C[C@@H](O)[C@@H](O)[C@@](C)(CO)C6[C@H](O)C[C@@]5(C)[C@]3(C)CC4)OC[C@H](O)[C@@H]2O)[C@H](O)[C@H](O)[C@H]1O[C@@H]1OC[C@@H](O)[C@H](O[C@H]2O[C@H](C)[C@@H](O)[C@H](O)[C@@H]2O)[C@H]1O (stereo partly specified)
inactive: outcome (NIH3T3) inactive [at 9.27 µM] | activity change, negative = cytotoxicity (C33A) -5.04% [at 11.6 µM] | activity change, negative = cytotoxicity (CAOV3) 7.19% [at 11.6 µM] | activity change, negative = cytotoxicity (CASKI) 15.8% [at 11.6 µM] | activity change, negative = cytotoxicity (Es-2) 6.09% [at 11.6 µM] | activity change, negative = cytotoxicity (HeLa) 13.1% [at 11.6 µM] | activity change, negative = cytotoxicity (Hek293T) -1.53% [at 11.6 µM] | activity change, negative = cytotoxicity (JEG-3) 3.24% [at 11.6 µM] | activity change, negative = cytotoxicity (OV90) 9.69% [at 11.6 µM] | activity change, negative = cytotoxicity (PA-1) 12.4% [at 11.6 µM] | activity change, negative = cytotoxicity (SKOV3) -1.53% [at 11.6 µM] | activity change, negative = cytotoxicity (Tov-21-G) 0.722% [at 11.6 µM] | activity change, negative = cytotoxicity (Tov112D) 3.92% [at 11.6 µM]
